In PubChem BioAssay (NCI):
Compounds without any hit were thinned out: in the full panel of roughly 79,000, 15% have a hit. Active and inactive are the calls of the source. Cut-off read from the data, not from the text of the source: active = growth inhibition above about 70%; inactive = the rest. Where a SMILES comes first, the peptide text is derived from it. The star is where a group is joined. ONp = O=[N+]([O-])c1ccc(O*)cc1; Tos = Cc1ccc(S(=O)(=O)*)cc1

assay: NCI Yeast Anticancer Drug Screen. Data for the mlh1 rad18 strain (AID 175); settings: S. cerevisiae mlh1 rad18 strain growth inhibition; at 50.0 µM; hits give high values
Outline: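 Growth inhibition of the yeast strain was measured after compound exposure and expressed relative to vehicle-treated controls. The strain carries defined defects in DNA damage repair.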

Row | Structure (SMILES) | growth inhibition
1 | Cc1cc(=O)oc2nc(-c3ccccc3)[nH]c(=O)c12 | 18.3% (inactive)
2 | O=C(Nc1cccc([N+](=O)[O-])c1)Nc1ccccc1F | 9.55% (inactive)
3 | COc1cc(C2c3c(cc(OC)c(O)c3OC)C=C(C(=O)O)C2CO)cc(OC)c1O (stereo not given) | 14.3% (inactive)
4 | Cc1cc(C(=O)O)ccc1C(=O)O | -25.1% (inactive)
5 | COc1ccc(CC2OCCC3c4ccccc4NC23)cc1OC (stereo not given) | -2.05% (inactive)
6 | CC(=O)C1=CCC2[C@H]3CC=C4C[C@H](O)CC[C@@]4(C)C3CC[C@@]12C (stereo not given in full) | 37.7% (inactive)
7 | CC(=O)C(C)(C)O | 38.9% (inactive)
8 | CCc1nnc2n1N=C(c1ccc(-c3ccccc3)cc1)CS2 | 26.1% (inactive)
9 | CC(C)CC(N)C(=O)NC(Cc1c[nH]c2ccccc12)C(N)=O (stereo not given) | 10.5% (inactive)
10 | C=C1CCC2C(C)(CO)C(O)CCC2(C)C1CCC1=CCOC1=O (stereo not given) | -8.05% (inactive)
11 | Brc1ccccc1-c1nnc(-c2cccc3ccccc23)o1 | -23.2% (inactive)
12 | O=C1c2ccc([N+](=O)[O-])cc2C(=O)N1CCBr | 13.1% (inactive)
13 | OCc1ccccc1CC(O)c1ccccc1 (stereo not given) | -59.4% (inactive)
14 | O=C(Nc1ccc2ccccc2c1)C1CC1 | -6.65% (inactive)
15 | C(=C/c1ccccc1)/CNCCNC/C=C/c1ccccc1 | 47.5% (inactive)
16 | Cc1ccc(S(=O)(=O)NCC(=O)NCC(=O)Oc2ccc([N+](=O)[O-])cc2)cc1 (Tos-Gly-Gly-ONp) | 16% (inactive)
17 | Cc1cn(C2CC(O)C(CO)O2)c(=O)nc1NC1CCCCCCCCCCC1 (stereo not given) | -6.4% (inactive)
18 | O=C1c2cc3c(cc2CC12Cc1cc4c(cc1C2)CCC4)CCC3 | -1.35% (inactive)
19 | C/C(CC(=O)Nc1ccc(Cc2ccc(Cl)cc2)cc1)=N/Nc1ccc([N+](=O)[O-])cc1[N+](=O)[O-] | 22.6% (inactive)
20 | CC1OC(O[C@@H]2OC=C(C=O)[C@@]3(O)CC[C@H](C)[C@@H]23)C(O)C(O)C1O (stereo not given in full) | -39.2% (inactive)

Row | Structure (SMILES) | growth inhibition
21 | COc1cc2c3cc1Oc1c(O)c(OC)cc4c1C(Cc1ccc(O)c(c1)Oc1ccc(cc1)CC3N(C)CC2)N(C)CC4 (stereo not given) | -13% (inactive)
22 | CCc1ccc(/C(C#N)=C/c2ccccc2Cl)cc1 | 27.1% (inactive)
23 | Cc1cc(O)c(C=NC(=S)c2ccccc2)c(=O)o1 | -40.4% (inactive)
24 | c1ccc2c(CN3CCCCC3)cccc2c1 | -13.9% (inactive)
25 | O=C(CN1CCCCC1)NC(=O)N/N=C\c1ccco1 | 13.8% (inactive)
26 | O=C(COCC(=O)N/N=C/c1ccc(O)cc1)N/N=C/c1ccc(O)cc1 | 26.3% (inactive)
27 | Nc1ccc(S(=O)(=O)N/N=C/c2ccccc2)cc1 | 29.8% (inactive)
28 | CCCNS(=O)(=O)c1nc2ccccc2s1 | -20.8% (inactive)
29 | CC(O)CCCCC(O)CCC[C@H](O)[C@H]1CCC([C@H]2CCC([C@@H](O)CCCCCCCCCCCCC3=C[C@H](C)OC3=O)O2)O1 (stereo not given in full) | 81.7% (active)
30 | Cc1cc(OCc2nnc3n2S(=O)(=O)c2ccccc2N3C)ccc1Cl | -22.4% (inactive)
31 | Cc1c(Cl)ccc2c1NC(=O)C2(O)C1Cc2ccccc2C1=O (stereo not given) | 28% (inactive)
32 | C(=C\c1ccc2ccccc2c1)/c1ccc2ccccc2c1 | 31.4% (inactive)
33 | CC(C)=NNC(=O)c1ccccc1CC(O)(c1ccccc1)c1ccccc1 | 15.2% (inactive)
34 | CCOC(=O)Cc1nc(Cl)c2c(C)c(C)sc2n1 | 40.5% (inactive)
35 | CN(C)CCCNc1ccc2nnn3c4ccc(O)cc4c(=O)c1c23 | 19% (inactive)
36 | CCCCSc1nc(NCC)nc(NCC)n1 | 41.9% (inactive)
37 | Nc1nc(N)c(N)c(Nc2ccc(Cl)cc2)n1 | 2.5% (inactive)
38 | CCOc1ccc(NC(C)=O)c([N+](=O)[O-])c1 | 2.55% (inactive)
39 | CCOC(=O)CCC(C(=O)OCC)C(C)C(=O)OCC (stereo not given) | -15.2% (inactive)
40 | CCOCCOC(=O)Nc1ccc(C)c(NC(=O)OCCOCC)c1 | -4.8% (inactive)
